PubChem BioAssay (NCATS)
Several values for one entry are separate records, joined by “and”; a condition that tells them apart may be missing. Equal values may be shown once. A number with no mark means an inactive call. Records with an inconclusive call do not appear. Entries that show only a call come without a potency. Activity calls are given as the source filed them. Unless noted, calls follow the shape of the dose curve; as a rule, active = well fitted curve in the direction sought with a large enough effect; inconclusive = small, poorly fitted or top-dose-only effect, or another doubt; inactive = no such curve, though single readings can be large; an effect the other way counts as inactive or inconclusive.

Tests used:
[1] = Cell Viability - Renal Proximal Tubule (AID 545);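 also: cells exposed to compound for 40 hours; nearly all actives have a fitted effect of over 40% in size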
Method in brief: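 Cytotoxicity is scored as a concentration-dependent drop in cellular ATP in primary rat renal proximal tubule cells exposed for 40 hr. AC50 derives from Hill modelling.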

[2] = Cellular Toxicity (caspase-3) Jurkat (AID 655); conditions: Jurkat caspase-3 activation, luminescence; caspase-3 activation: at 92.2 µM (top of the series), DMSO = 0%, tamoxifen = 100%;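 also: cells exposed to compound for 16 h at 37 °C before reading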
Method in brief: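 Caspase 3/7 activation is scored as increased luminescence in Jurkat cells cultured with compound for 16 hours in complete medium. AC50 values come from Hill fits of qHTS concentration-response data normalized to DMSO and 100 uM tamoxifen controls.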

[3] = Cell Viability - LYMP1-003 - Assay at 40 hr (AID 964); also: nearly all actives have a fitted effect of over 60% in size
Method in brief: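 Viability is taken as cellular ATP, read by CellTiter-Glo luminescence after 40 h of compound exposure at 37 C. Cells: human lymphoblastoid line LYMP1-003 at 2500/well; AC50 values derived by Hill-equation fitting of concentration-response data.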

[4] = Cell Viability - LYMP2-009 (AID 968); also: nearly all actives have a fitted effect of over 55% in size; also: potency is read from the fitted curve at half-maximal effect
[5] = Cell Viability - LYMP2-011 (AID 969); also: nearly all actives have a fitted effect of over 60% in size
Method in brief: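 Cytotoxicity qHTS with ATP content as read-out: lymphoblastoid cells (2500/well) exposed to compound for 24 h at 37 C, then luciferase luminescence measured. Concentration-response data fitted with the standard Hill equation to give AC50.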

[6] = Cell Viability - LYMP2-017 (AID 972); also: nearly all actives have a fitted effect of over 55% in size; also: potency is read from the fitted curve at half-maximal effect
Method in brief: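 CellTiter-Glo luminescence (cellular ATP, 30 min RT) measured cytotoxicity after 24 hr compound treatment at 37 C. Cells were a human lymphoblastoid line, LYMP2-017, plated at 2500/well and incubated 5 hr first; concentration-response fitted with Hill equation for AC50.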

[7] = Cell Viability - LYMP2-021 (AID 974); also: nearly all actives have a fitted effect of over 55% in size
Method in brief: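 AC50 values come from Hill-equation fits to CellTiter-Glo luminescence (ATP content), read after 24 hour compound exposure at 37 C of 2500 LYMP2-021 lymphoblastoid cells/well; tetraoctylammonium bromide as positive control.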

[8] = Cell Viability - LYMP2-002 (AID 977)
Method in brief: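 In this qHTS viability screen, 2500 human lymphoblastoid cells per well receive compound for 24 hr at 37 C, and luciferase-based ATP luminescence gives the viability signal. Tetraoctylammonium bromide serves as positive control.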

[9] = Cell Viability - LYMP2-006 (AID 978); also: nearly all actives have a fitted effect of over 60% in size
Method in brief: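 Concentration-dependent loss of intracellular ATP in a human lymphoblastoid line after 24 hr treatment at 37 C was measured by CellTiter-Glo luminescence, with AC50 values obtained from standard Hill-equation modelling.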

[10] = Cell Viability - LYMP2-010 (AID 981); also: nearly all actives have a fitted effect of over 55% in size; also: potency is read from the fitted curve at half-maximal effect
Method in brief: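 CellTiter-Glo ATP luminescence measured cytotoxicity after 24 h compound exposure at 37 C. LYMP2-010 cells were seeded at 2500/well, with tetraoctylammonium bromide as control; concentration-response curves gave AC50 values by the Hill equation.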

[11] = Cell Viability - LYMP2-014 (AID 983); also: nearly all actives have a fitted effect of over 50% in size
Method in brief: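 Intracellular ATP loss, read by luciferase luminescence, measures acute cytotoxicity after 24 h compound exposure of lymphoblastoid LYMP2-014 cells (2500/well, 37 C). Concentration-response data fitted to the Hill equation for AC50.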

[12] = Cell Viability - LYMP2-020 (AID 986); also: nearly all actives have a fitted effect of over 55% in size
Method in brief: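 Cytotoxicity in qHTS format: luminescent ATP readout from CellTiter-Glo after 24 h compound exposure at 37 C in complete medium. LYMP2-020 lymphoblastoid cells were seeded at 2500/well; concentration-response data fitted to the Hill equation for AC50.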

[13] = qHTS assay for small molecule activators of the nuclear factor-kappa B (NF-kB) signaling pathway (AID 651749; active = well fitted activation curve with a large enough effect in the signal ratio; the % refers to the signal ratio); conditions: NF-kB-bla ME-180 cells, beta-lactamase FRET ratio, 16 h; hits give high values
Method in brief: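 Human ME-180 cervical cells with an NF-kB-bla construct; compounds added via 23 nL pin transfer, DMSO as vehicle; incubation 16 hr. Reporter activity measured by FRET disruption.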

[14] = target: Mitogen-activated protein kinase 10 (Mus musculus) (UniProt Q61831); assay: JNK3 AlphaScreen Assay (AID 530; active = well fitted curve in either direction with a large enough effect, not every such curve was filed as active;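 also: kinase came from lysate of stimulated human HepG2 cells; signal reports phosphorylation of biotinylated GST-cJun 1-79 at Ser73 with 10 µM ATP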)
Method in brief: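 Phosphorylation of biotinylated GST-cJun(1-79) at Ser73 is measured by AlphaScreen proximity luminescence. Enzyme is JNK3 in HepG2 lysates activated with interleukin-1beta and tumor necrosis factor alpha; ATP is 10 uM final.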

[15] = Cell Viability - LYMP2-003 (AID 965);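 also: cells exposed to compounds for 24 h before reading; nearly all actives have a fitted effect of over 50% in size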
Method in brief: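 Acute cytotoxicity is scored as a concentration-dependent drop in intracellular ATP, measured by luciferase luminescence in human lymphoblastoid cells treated for 24 hours at 37 C. AC50 values derive from Hill-equation modelling.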

[16] = Cell Viability - LYMP2-019 (AID 973); also: nearly all actives have a fitted effect of over 55% in size
Method in brief: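 AC50 values come from Hill-equation fits of luminescent intracellular ATP (CellTiter-Glo, 30 min, room temperature) following 24 h compound exposure at 37 C. Cells: LYMP2-019 lymphoblastoid line, 2500 per well, in complete culture medium.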

[17] = target: Voltage-gated inwardly rectifying potassium channel KCNH2 (Homo sapiens) (UniProt Q12809); assay: qHTS Assay for Small Molecule Inhibitors of the Human hERG Channel Activity (AID 588834);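 also: lower thallium flux fluorescence means stronger hERG block; nearly all actives have a fitted effect of over 50% in size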; also: potency is read from the fitted curve at half-maximal effect
Method in brief: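 Cells were infected with hERG-BacMam virus for 4 hrs at room temperature, grown overnight, then seeded at 2000/well. After dye loading and roughly 10 min compound treatment, thallium influx was triggered and fluorescence recorded.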

[18] = qHTS assay for small molecule activators of the human pregnane X receptor (PXR) signaling pathway (AID 720659; call rule not given here)
[19] = Cellular Toxicity (caspase-3) Hek293 (AID 664); conditions: HEK293 caspase-3 activation, DMSO = 0%, 100 µM tamoxifen = 100%; at 92.2 µM (top of the series);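 also: cells exposed to compound for 16 h at 37 °C before readout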
Method in brief: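 Concentration-response qHTS: caspase 3/7 activation measured by luminescent aminoluciferin substrate cleavage after 16 h compound exposure of Hek 293 cells. AC50 from Hill equation, with DMSO as basal and 100 uM tamoxifen as 100%.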

[20] = Cell Viability - LYMP2-022 (AID 987); also: nearly all actives have a fitted effect of over 55% in size
Method in brief: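 Cytotoxicity read as decreased cellular ATP (CellTiter-Glo luminescence, 30 min room temperature) after 24 hours compound exposure of 2500 lymphoblastoid LYMP2-022 cells/well at 37 C. Concentration-response data fitted with standard Hill equation for AC50.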

Sequence of Voltage-gated inwardly rectifying potassium channel KCNH2 (Homo sapiens) (Q12809 whole entry, looked up): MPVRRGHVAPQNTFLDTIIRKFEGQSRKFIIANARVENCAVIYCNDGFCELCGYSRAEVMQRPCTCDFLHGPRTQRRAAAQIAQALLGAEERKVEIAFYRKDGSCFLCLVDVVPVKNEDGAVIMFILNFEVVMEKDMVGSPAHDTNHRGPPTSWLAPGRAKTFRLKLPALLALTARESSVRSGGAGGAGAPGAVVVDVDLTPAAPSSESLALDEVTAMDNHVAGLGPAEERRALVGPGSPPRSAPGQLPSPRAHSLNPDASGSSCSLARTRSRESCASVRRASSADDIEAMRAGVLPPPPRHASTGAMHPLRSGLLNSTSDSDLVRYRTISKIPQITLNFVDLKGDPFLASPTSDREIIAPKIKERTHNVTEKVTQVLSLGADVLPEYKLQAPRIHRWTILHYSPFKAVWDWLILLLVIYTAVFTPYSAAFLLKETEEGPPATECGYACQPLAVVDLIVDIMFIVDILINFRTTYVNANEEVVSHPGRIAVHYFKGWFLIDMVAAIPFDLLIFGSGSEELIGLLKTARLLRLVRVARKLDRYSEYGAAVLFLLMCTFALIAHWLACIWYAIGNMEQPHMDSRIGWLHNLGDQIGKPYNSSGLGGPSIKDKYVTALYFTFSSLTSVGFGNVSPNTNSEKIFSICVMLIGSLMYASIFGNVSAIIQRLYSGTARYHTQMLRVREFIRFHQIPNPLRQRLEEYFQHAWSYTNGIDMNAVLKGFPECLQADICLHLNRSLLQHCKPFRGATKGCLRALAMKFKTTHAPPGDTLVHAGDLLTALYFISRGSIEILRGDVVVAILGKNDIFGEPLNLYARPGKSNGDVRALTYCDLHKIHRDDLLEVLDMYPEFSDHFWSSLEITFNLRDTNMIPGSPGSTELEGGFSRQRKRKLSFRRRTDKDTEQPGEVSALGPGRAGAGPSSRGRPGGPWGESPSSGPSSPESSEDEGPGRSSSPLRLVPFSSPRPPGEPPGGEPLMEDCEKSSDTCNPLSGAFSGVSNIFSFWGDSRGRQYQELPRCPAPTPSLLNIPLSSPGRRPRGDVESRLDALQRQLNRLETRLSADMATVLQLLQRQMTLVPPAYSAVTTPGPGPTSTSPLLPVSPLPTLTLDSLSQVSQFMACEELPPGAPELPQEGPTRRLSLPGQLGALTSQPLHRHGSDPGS

Compound | outcome [1] | caspase-3 activation [2] | Potency [3] | Potency [4] | Potency [5] | Potency [6] | Potency [7] | Potency [8] | Potency [9] | Potency [10] | Potency [11] | Potency [12] | activation [13] | Potency [14] | Potency [15] | Potency [16] | Potency [17] | outcome [18] | caspase-3 activation [19] | Potency [20]
c1ccc(P(c2ccccc2)c2ccccc2)cc1 | inactive | 0.655% | inactive | inactive | inactive | inactive | inactive | inactive | inactive | inactive | inactive | inactive | -0.914% | – | – | – | – | – | – | –
BrCCc1ccccc1 | – | – | inactive | inactive | inactive | inactive | inactive | inactive | inactive | inactive | inactive | inactive | -1.06% | inactive | inactive | inactive | inactive | inactive | – | –
Nc1c(Cl)cc([N+](=O)[O-])cc1Cl | inactive | 3.21% | inactive | – | inactive | inactive | inactive | inactive | – | inactive | – | – | 0.598% and -4.6% | – | inactive | inactive | – | inactive | 6.24% | inactive
Oc1c(Cl)c(Cl)cc(Cl)c1Cl | – | 83.2% (active) | inactive | inactive | inactive | inactive | inactive | inactive | – | – | inactive | inactive | – | inactive | inactive | – | inactive | inactive | -2.19% | inactive
Nc1ccc(Cc2ccc(N)c(Cl)c2)cc1Cl | – | – | inactive | inactive | inactive | – | – | inactive | inactive | – | inactive | inactive | – | inactive | inactive | inactive | – | – | – | inactive
N#CC(Br)Br | inactive | – | inactive | 50.1 µM (active) | – | 39.8 µM (active) | – | – | – | 50.1 µM (active) | – | – | -1.36% | inactive | – | – | inactive | inactive | 5.88% | –
c1ccc(N=NNc2ccccc2)cc1 | inactive | 6.34% | inactive | inactive | inactive | inactive | inactive | inactive | inactive | inactive | inactive | inactive | – | – | inactive | inactive | 39.8 µM (active) | – | -0.924% | inactive
COP(=S)(OC)SCn1nnc2ccccc2c1=O | inactive | -1.97% | inactive | inactive | inactive | – | inactive | inactive | inactive | inactive | inactive | – | – | inactive | inactive | inactive | inactive | – | 0.18% | –
O=C(O)c1cccc(Cl)c1 | inactive | -2.79% | inactive | inactive | inactive | inactive | inactive | inactive | inactive | inactive | – | inactive | -1.59% | inactive | inactive | inactive | inactive | inactive | -0.358% | inactive
